Each structure is given as a SMILES string. Compounds without any hit were thinned out: in the full panel of roughly 83,000, 20% have a hit.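 The test compound was applied at a single concentration to cells in 96-well plates for 48 hours, and percent growth was recorded.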 Calls of active or inactive are those of the source. How the source made its calls: active means growth percent below 10; inactive means the rest.

The test system of the first assay is SNB-75 CNS. Kind of assay: NCI-60 one-dose screen, 48 h (100 = growth as untreated, 0 = no growth, -100 = all killed). To be noted: 10 µM unless noted.
Consider `COc1cccc2cc(-c3cc4ccccc4[nH]3)/c(=N/C(=S)Nc3ccc(C)cc3)oc12`, for which the growth is -8.91% (active).

On to `CN1C(=O)N(C)C2NC(N/N=C/c3ccccc3)=NC21` (stereo unspecified), for which the growth was 76.3% (inactive).

On to `COc1cc(-c2cc(=O)oc3cc(O)ccc23)cc(OC)c1OC`, for which the growth was 74.5% (inactive).

Consider `COc1ccccc1/C=N/NC1=NC2C(N1)N(C)C(=O)N2C` (stereo unspecified), for which the growth was 83.4% (inactive).

For the compound `CCN(CC)CCSCCCNc1c(C)cnc2cc(Cl)ccc12`, the growth was 85.4% (inactive).

For the compound `COc1cc(Nc2cc(O)c3c(=O)cc(-c4ccccc4)oc3c2)cc(OC)c1`, the growth was -9.05% (active).

As for `NC(=O)c1ncn(C2OC(CO)C(O)C2O)n1` (stereo unspecified), the growth was 80.6% (inactive).

With `C(=N\Nc1ncc(-c2cc3cc4c(cc3o2)OCO4)s1)/c1c[nH]c2ccccc12`, the growth is -0.264% (active).

For `c1ccc(C2CC(c3cccc(Nc4ccncc4)c3)=NN2c2ccccc2)cc1` (stereo unspecified), the growth is 77.3% (inactive).

For the compound `CC1=NNC(=O)C1CCC(=O)N/N=C(\C)c1ccc2ccccc2c1` (stereo unspecified), the growth is 121% (inactive).

For `O=C(N/N=C/c1ccncc1)c1ccccc1Nc1cccc(C(F)(F)F)c1`, the growth is 75.8% (inactive).

Turning to `COc1ccc(Nn2c(SCC(=O)Nc3nc(-c4ccc(Cl)cc4)cs3)nc(C)c2C)cc1`, the growth was 45.8% (inactive).

Turning to `COc1c(Cl)cc(Cl)c2ccc(C=C3C(=O)N(C)C(=O)N(C)C3=O)nc12`, the growth was 98.6% (inactive).

Consider `Cc1cccc(C)c1-c1cc(Cc2ccc(Cl)cc2)c(=O)[nH]n1`, for which the growth is 90.5% (inactive).

Regarding `CCN1C(=O)N(CC)C2C1NN=c1s/c(=C3\C(=O)Nc4ccccc43)c(=O)n12` (stereo unspecified), the growth was -13.6% (active).

Turning to `CC(=O)Nc1ccc(C(=O)Nc2cc(-c3ccccc3)ccc2N)cc1`, the growth was 60.4% (inactive).

`CN1CCN(c2cc(F)c(NC3=C(Cl)C(=O)c4ncccc4C3=O)c(F)c2)CC1`: the growth is 38% (inactive).

As for `Clc1nc(Cl)c2ncn(CC3(Cn4cnc5c(Cl)nc(Cl)nc54)COC3)c2n1`, the growth is -96.6% (active).

In the case of `CC(C)(C)CC(C)(C)Nc1c(-c2ccc(C(F)(F)F)cc2)nc2cnccn12`, the growth was 81.1% (inactive).

In the case of `CCC(C)N(CCNc1cc(OC)cc2cccnc12)CCC(C)C` (stereo unspecified), the growth was 100% (inactive).

For `Cn1c(COC(=O)NCCc2ccccn2)nc2c(N3CCOCC3)nc(Cl)nc21`, the growth is 14.5% (inactive).

For the compound `BrC(Br)(Br)c1cnc2ccccc2n1`, the growth is 102% (inactive).

As to `Clc1ccc(N2N=C(c3cccc(Nc4ccncc4)c3)CC2c2ccc3c(c2)OCO3)cc1` (stereo unspecified), the growth is 55.9% (inactive).

Regarding `COc1cc(CNC(=O)CCCCC[P+](c2ccccc2)(c2ccccc2)c2ccccc2)c(OC)c2c1OCO2`, the growth is 68.5% (inactive).

Take `CC[C@@]12C=CCN3CC[C@]4(c5cc(NC(=O)COc6cc(OCC(=O)Nc7cc8c(cc7OC)N(C)[C@H]7[C@@](O)(C(=O)OC)[C@H](OC(C)=O)[C@]9(CC)C=CCN%10CC[C@]87[C@@H]%109)cc7oc(-c8ccccc8)cc(=O)c67)c(OC)cc5N(C)[C@@H]4[C@](O)(C(=O)OC)[C@H]1OC(C)=O)[C@H]32`: the growth is 82.5% (inactive).

With `O=C1Nc2c(ccc(Cl)c2Cl)/C1=C/c1ccc(O)cc1`, the growth is 56.7% (inactive).

For `COc1ccc(/C=C(/c2ccccc2)[N+](=O)[O-])cc1`, the growth was -85.5% (active).

Consider `COc1ccccc1/C=C1\Oc2cc(OCCCN3CCCC3)ccc2C1=O`, for which the growth is 83.5% (inactive).

Consider `COc1ccc(/C=C\c2nc3ccccc3s2)cc1OP(=O)(O)O`, for which the growth was -2.05% (active).

On to `COc1ccc(-c2c[nH]c(C(=O)O)c2-c2cc(OC)c3c(c2OC)OCO3)cc1`, for which the growth was 91.6% (inactive).

Consider `COc1ccc(C(=O)c2cc3c(N)c(C(=O)Nc4cccc(Cl)c4C)sc3nc2C)cc1`, for which the growth is -7.69% (active).

Take `O=C(/C=C\c1ccc(OCCCCCC[P+](c2ccccc2)(c2ccccc2)c2ccccc2)cc1)c1ccc2c(c1)OCCO2`: the growth was -40.4% (active).

Regarding `Cc1cccc(Oc2ccc(Nc3ncnc4ccc(NC(=O)CNCCO)cc34)cc2Cl)c1`, the growth is 77.1% (inactive).

Take `O=C(CSc1nc2sc3c(c2c(=O)n1Cc1ccccc1)CCCC3)N1CCN(c2ccccc2)CC1`: the growth was 79.4% (inactive).

Regarding `Cc1cccc(Oc2ccc(Nc3ncnc4ccc(NC(=O)CN(C)C)cc34)cc2Cl)c1`, the growth is 66.4% (inactive).

For the compound `O=C1/C(=C/c2ccc(O)cc2)COc2ccc(-c3ccccc3)cc21`, the growth is 90.4% (inactive).

As for `COc1ccc(C(=O)c2cc3c(N)c(C(=O)Nc4cccc(OC)c4)sc3nc2C)cc1`, the growth was -10.6% (active).

With `NS(=O)(=O)c1cccc(NC(=O)C(=O)C2C(=O)Nc3ccccc32)c1` (stereo unspecified), the growth is 74.6% (inactive).

The subject of the next assay is SNB-19 CNS. The description is as above. The settings on record: 10 µM unless noted.
For the compound `COc1cccc2cc(-c3cc4ccccc4[nH]3)/c(=N/C(=S)Nc3ccc(C)cc3)oc12`, the growth was 52.8% (inactive).

Turning to `CN1C(=O)N(C)C2NC(N/N=C/c3ccccc3)=NC21` (stereo unspecified), the growth was 102% (inactive).

As for `COc1cc(-c2cc(=O)oc3cc(O)ccc23)cc(OC)c1OC`, the growth is 95.3% (inactive).

On to `COc1ccccc1/C=N/NC1=NC2C(N1)N(C)C(=O)N2C` (stereo unspecified), for which the growth was 104% (inactive).

With `CCN(CC)CCSCCCNc1c(C)cnc2cc(Cl)ccc12`, the growth is 104% (inactive).

Turning to `COc1cc(Nc2cc(O)c3c(=O)cc(-c4ccccc4)oc3c2)cc(OC)c1`, the growth was 43.1% (inactive).

For `NC(=O)c1ncn(C2OC(CO)C(O)C2O)n1` (stereo unspecified), the growth was 104% (inactive).

For `C(=N\Nc1ncc(-c2cc3cc4c(cc3o2)OCO4)s1)/c1c[nH]c2ccccc12`, the growth was 3.35% (active).

As to `c1ccc(C2CC(c3cccc(Nc4ccncc4)c3)=NN2c2ccccc2)cc1` (stereo unspecified), the growth was 89.1% (inactive).

For `CC1=NNC(=O)C1CCC(=O)N/N=C(\C)c1ccc2ccccc2c1` (stereo unspecified), the growth is 114% (inactive).

For the compound `O=C(N/N=C/c1ccncc1)c1ccccc1Nc1cccc(C(F)(F)F)c1`, the growth was 72.2% (inactive).

`COc1ccc(Nn2c(SCC(=O)Nc3nc(-c4ccc(Cl)cc4)cs3)nc(C)c2C)cc1`: the growth is 79.2% (inactive).

On to `COc1c(Cl)cc(Cl)c2ccc(C=C3C(=O)N(C)C(=O)N(C)C3=O)nc12`, for which the growth was 92% (inactive).

In the case of `Cc1cccc(C)c1-c1cc(Cc2ccc(Cl)cc2)c(=O)[nH]n1`, the growth is 80.9% (inactive).

Take `CCN1C(=O)N(CC)C2C1NN=c1s/c(=C3\C(=O)Nc4ccccc43)c(=O)n12` (stereo unspecified): the growth was 36.5% (inactive).

Turning to `CC(=O)Nc1ccc(C(=O)Nc2cc(-c3ccccc3)ccc2N)cc1`, the growth is 91.7% (inactive).

As for `CN1CCN(c2cc(F)c(NC3=C(Cl)C(=O)c4ncccc4C3=O)c(F)c2)CC1`, the growth was 96.3% (inactive).

As to `Clc1nc(Cl)c2ncn(CC3(Cn4cnc5c(Cl)nc(Cl)nc54)COC3)c2n1`, the growth was -99.1% (active).

`CC(C)(C)CC(C)(C)Nc1c(-c2ccc(C(F)(F)F)cc2)nc2cnccn12`: the growth was 91.8% (inactive).

Take `CCC(C)N(CCNc1cc(OC)cc2cccnc12)CCC(C)C` (stereo unspecified): the growth was 96.2% (inactive).

With `Cn1c(COC(=O)NCCc2ccccn2)nc2c(N3CCOCC3)nc(Cl)nc21`, the growth was 60.6% (inactive).

Turning to `BrC(Br)(Br)c1cnc2ccccc2n1`, the growth was 67.9% (inactive).

Regarding `Clc1ccc(N2N=C(c3cccc(Nc4ccncc4)c3)CC2c2ccc3c(c2)OCO3)cc1` (stereo unspecified), the growth is 80.6% (inactive).

On to `COc1cc(CNC(=O)CCCCC[P+](c2ccccc2)(c2ccccc2)c2ccccc2)c(OC)c2c1OCO2`, for which the growth is 53.6% (inactive).

In the case of `CC[C@@]12C=CCN3CC[C@]4(c5cc(NC(=O)COc6cc(OCC(=O)Nc7cc8c(cc7OC)N(C)[C@H]7[C@@](O)(C(=O)OC)[C@H](OC(C)=O)[C@]9(CC)C=CCN%10CC[C@]87[C@@H]%109)cc7oc(-c8ccccc8)cc(=O)c67)c(OC)cc5N(C)[C@@H]4[C@](O)(C(=O)OC)[C@H]1OC(C)=O)[C@H]32`, the growth was 58.5% (inactive).

With `O=C1Nc2c(ccc(Cl)c2Cl)/C1=C/c1ccc(O)cc1`, the growth was 68.8% (inactive).

Consider `COc1ccc(/C=C(/c2ccccc2)[N+](=O)[O-])cc1`, for which the growth is -19% (active).

In the case of `COc1ccccc1/C=C1\Oc2cc(OCCCN3CCCC3)ccc2C1=O`, the growth was 91.2% (inactive).

As for `COc1ccc(/C=C\c2nc3ccccc3s2)cc1OP(=O)(O)O`, the growth is 28.8% (inactive).

With `COc1ccc(-c2c[nH]c(C(=O)O)c2-c2cc(OC)c3c(c2OC)OCO3)cc1`, the growth is 101% (inactive).

Regarding `COc1ccc(C(=O)c2cc3c(N)c(C(=O)Nc4cccc(Cl)c4C)sc3nc2C)cc1`, the growth is 39.9% (inactive).

On to `O=C(/C=C\c1ccc(OCCCCCC[P+](c2ccccc2)(c2ccccc2)c2ccccc2)cc1)c1ccc2c(c1)OCCO2`, for which the growth was 16.2% (inactive).

Consider `Cc1cccc(Oc2ccc(Nc3ncnc4ccc(NC(=O)CNCCO)cc34)cc2Cl)c1`, for which the growth is 65.6% (inactive).

Consider `O=C(CSc1nc2sc3c(c2c(=O)n1Cc1ccccc1)CCCC3)N1CCN(c2ccccc2)CC1`, for which the growth was 110% (inactive).

Regarding `Cc1cccc(Oc2ccc(Nc3ncnc4ccc(NC(=O)CN(C)C)cc34)cc2Cl)c1`, the growth is 59.9% (inactive).

For the compound `O=C1/C(=C/c2ccc(O)cc2)COc2ccc(-c3ccccc3)cc21`, the growth is 109% (inactive).

As for `COc1ccc(C(=O)c2cc3c(N)c(C(=O)Nc4cccc(OC)c4)sc3nc2C)cc1`, the growth is 40.2% (inactive).

For `NS(=O)(=O)c1cccc(NC(=O)C(=O)C2C(=O)Nc3ccccc32)c1` (stereo unspecified), the growth is 100% (inactive).

These data come from PubChem BioAssay (NCI).
